Results published in PubChem BioAssay.
The source made the active and inactive calls.

Experiments:
[1] = small molecules captured by biotinylated probe aFSTL3 – biochemical, small-molecule microarray, fluorescence 635/667, stem cell growth factor project, primary screen (AID 1064); settings: higher = more signal;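 also: measures binding of the biotinylated anti-FSTL3 antibody to printed compounds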
[2] = binders from COS7 lysate, DM2A8 probe, primary screen, torsin A project, cell lysate, small-molecule microarray, fluorescence 635/667 (AID 1065); settings: higher = more signal, COS7 lysate expressing mutant human TOR1A
[3] = small molecules captured by biotinylated probe aFGF2 – biochemical, small-molecule microarray, fluorescence 635/667, stem cell growth factor project, primary screen (AID 1067); settings: higher = more signal;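 also: measures binding of biotinylated aFGF2 protein to printed compounds on slides; z-score merges feature fluorescence and signal-to-noise across triplicate slides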
[4] = small molecules captured by biotinylated probe aFGF10 – biochemical, small-molecule microarray, fluorescence 635/667, stem cell growth factor project, primary screen (AID 1071); settings: higher = more signal;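 also: score merges 667 nm spot intensity and signal to noise from triplicate slides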
[5] = target: Neurogenic locus notch homolog protein 2 (Homo sapiens) (UniProt Q04721); assay: small molecules binding Notch2 protein – biochemical, small-molecule microarray, 635 nm fluorescence, stem cell growth factors, primary screen (AID 1073); settings: higher = more signal
Neurogenic locus notch homolog protein 2 (Homo sapiens), sequence (Q04721 whole entry, looked up, canonical isoform): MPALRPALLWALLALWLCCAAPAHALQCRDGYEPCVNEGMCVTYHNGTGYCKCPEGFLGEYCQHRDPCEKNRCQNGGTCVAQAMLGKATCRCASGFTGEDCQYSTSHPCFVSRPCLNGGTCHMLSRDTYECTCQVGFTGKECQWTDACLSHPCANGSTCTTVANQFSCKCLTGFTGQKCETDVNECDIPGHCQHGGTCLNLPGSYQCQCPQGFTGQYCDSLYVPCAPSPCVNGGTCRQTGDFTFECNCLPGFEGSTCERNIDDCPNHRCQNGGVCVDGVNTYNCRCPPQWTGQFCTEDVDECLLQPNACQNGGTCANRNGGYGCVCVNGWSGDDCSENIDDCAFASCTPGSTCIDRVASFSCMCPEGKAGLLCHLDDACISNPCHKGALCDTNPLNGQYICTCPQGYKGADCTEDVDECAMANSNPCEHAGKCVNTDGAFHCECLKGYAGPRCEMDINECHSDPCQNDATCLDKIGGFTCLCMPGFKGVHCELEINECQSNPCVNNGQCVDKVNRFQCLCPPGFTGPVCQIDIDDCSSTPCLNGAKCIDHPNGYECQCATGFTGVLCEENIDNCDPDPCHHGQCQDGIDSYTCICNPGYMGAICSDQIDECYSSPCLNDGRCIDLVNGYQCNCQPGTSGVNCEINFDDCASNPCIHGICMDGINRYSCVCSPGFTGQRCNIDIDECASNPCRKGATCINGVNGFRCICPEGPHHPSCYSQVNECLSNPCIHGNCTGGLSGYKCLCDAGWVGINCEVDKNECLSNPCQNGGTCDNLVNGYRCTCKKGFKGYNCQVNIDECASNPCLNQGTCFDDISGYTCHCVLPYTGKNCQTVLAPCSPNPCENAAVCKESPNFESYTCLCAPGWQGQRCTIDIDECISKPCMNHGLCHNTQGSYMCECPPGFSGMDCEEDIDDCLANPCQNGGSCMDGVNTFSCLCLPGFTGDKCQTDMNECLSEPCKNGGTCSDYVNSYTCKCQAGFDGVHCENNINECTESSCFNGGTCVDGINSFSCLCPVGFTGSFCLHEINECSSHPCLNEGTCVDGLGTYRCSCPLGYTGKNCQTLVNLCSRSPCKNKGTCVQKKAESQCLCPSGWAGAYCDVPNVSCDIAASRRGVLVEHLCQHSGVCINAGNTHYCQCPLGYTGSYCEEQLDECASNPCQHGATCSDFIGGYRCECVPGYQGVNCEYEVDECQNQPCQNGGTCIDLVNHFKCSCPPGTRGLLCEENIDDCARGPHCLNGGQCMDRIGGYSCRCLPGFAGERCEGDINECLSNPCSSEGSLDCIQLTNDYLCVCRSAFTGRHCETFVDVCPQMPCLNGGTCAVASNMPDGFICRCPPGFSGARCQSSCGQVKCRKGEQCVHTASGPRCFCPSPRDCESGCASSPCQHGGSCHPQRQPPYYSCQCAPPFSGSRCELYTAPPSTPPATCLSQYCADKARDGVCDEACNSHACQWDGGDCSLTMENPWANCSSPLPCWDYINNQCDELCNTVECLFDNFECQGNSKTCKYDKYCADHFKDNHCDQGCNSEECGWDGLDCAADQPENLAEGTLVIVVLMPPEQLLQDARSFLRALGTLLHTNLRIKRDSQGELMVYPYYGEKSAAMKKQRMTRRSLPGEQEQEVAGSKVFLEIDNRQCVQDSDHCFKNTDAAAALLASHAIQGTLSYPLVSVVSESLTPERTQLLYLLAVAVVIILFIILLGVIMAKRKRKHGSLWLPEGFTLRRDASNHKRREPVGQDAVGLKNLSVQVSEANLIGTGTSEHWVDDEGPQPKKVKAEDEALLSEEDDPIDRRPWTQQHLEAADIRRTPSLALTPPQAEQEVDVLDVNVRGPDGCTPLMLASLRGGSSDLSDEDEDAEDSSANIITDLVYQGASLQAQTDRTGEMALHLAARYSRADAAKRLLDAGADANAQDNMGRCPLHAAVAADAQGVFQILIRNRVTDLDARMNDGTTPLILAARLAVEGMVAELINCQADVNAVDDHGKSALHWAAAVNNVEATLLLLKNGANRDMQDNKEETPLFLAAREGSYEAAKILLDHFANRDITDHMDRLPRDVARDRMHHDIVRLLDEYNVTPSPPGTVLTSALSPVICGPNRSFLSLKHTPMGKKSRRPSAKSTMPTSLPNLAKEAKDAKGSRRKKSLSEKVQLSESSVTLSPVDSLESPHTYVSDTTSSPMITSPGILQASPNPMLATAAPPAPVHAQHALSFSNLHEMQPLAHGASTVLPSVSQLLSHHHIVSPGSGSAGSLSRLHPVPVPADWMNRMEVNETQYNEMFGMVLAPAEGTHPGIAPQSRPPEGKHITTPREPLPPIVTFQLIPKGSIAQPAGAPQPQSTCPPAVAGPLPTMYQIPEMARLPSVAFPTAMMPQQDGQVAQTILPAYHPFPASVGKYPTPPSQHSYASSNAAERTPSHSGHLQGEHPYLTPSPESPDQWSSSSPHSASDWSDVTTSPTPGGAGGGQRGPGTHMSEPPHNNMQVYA

[6] = target: Pro-neuregulin-1, membrane-bound isoform (Homo sapiens) (UniProt Q02297); assay: small molecules binding neuregulin-1 protein – biochemical, small-molecule microarray, fluorescence 635/667, psychiatric disease protein project, primary screen (AID 1075); settings: NRG1 binding, 635 nm fluorescence, higher = more signal;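 also: score combines 667 nm spot fluorescence with signal to noise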
Pro-neuregulin-1, membrane-bound isoform (Homo sapiens), sequence (Q02297 whole entry, looked up, the tested form may be a part, canonical isoform): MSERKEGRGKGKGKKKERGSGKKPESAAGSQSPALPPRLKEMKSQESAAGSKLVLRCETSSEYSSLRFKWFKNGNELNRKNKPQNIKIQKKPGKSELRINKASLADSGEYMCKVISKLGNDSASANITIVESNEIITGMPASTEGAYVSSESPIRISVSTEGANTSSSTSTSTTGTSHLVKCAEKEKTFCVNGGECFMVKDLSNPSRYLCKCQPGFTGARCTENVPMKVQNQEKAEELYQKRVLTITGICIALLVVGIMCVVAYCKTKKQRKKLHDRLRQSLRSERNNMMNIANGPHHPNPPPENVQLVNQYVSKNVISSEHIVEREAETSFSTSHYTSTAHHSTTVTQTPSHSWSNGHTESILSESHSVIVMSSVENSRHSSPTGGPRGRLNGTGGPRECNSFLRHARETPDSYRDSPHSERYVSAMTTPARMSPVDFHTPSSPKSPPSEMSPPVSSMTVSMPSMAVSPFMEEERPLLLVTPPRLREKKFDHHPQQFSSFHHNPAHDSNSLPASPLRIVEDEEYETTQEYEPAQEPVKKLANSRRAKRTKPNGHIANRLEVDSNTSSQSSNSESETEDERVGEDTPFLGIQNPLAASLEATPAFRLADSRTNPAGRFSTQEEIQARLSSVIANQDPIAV

[7] = system: Neuregulin-1 EGF-like domain; assay: small molecules binding NRG1 EGF domain – biochemical, small-molecule microarray, 635 nm fluorescence, primary screen (AID 1081); settings: higher = more signal;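 also: binding of the protein to compounds printed on small-molecule microarray slides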
[8] = FRG1 expression reporter modulators in myotubes – cell-based, C2C12 myotubes, firefly/Renilla luciferase, luminescence, FRG1 inhibition for FSHD, primary screen (AID 1084); settings: FRG1 promoter luciferase, higher = more signal, called active from +8 up or from −8 down
[9] = small molecules captured by biotinylated probe aFST – biochemical, small-molecule microarray, fluorescence 635/667, stem cell growth factor project, primary screen (AID 1086); settings: higher = more signal;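 also: score merges 667 nm fluorescence with signal-to-noise of each printed compound spot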
[10] = binders of probe aHhip on microarray, primary screen, stem cell growth factor project, biochemical, small-molecule microarray, fluorescence 635/667 (AID 1087); settings: higher = more signal;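 also: score merges spot fluorescence at 667nm with spot signal to noise ratio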

| Compound | composite z-score [1] | composite z-score [2] | composite z-score [3] | composite z-score [4] | composite z-score [5] | composite z-score [6] | composite z-score [7] | z-score [8] | composite z-score [9] | composite z-score [10] |
| --- | --- | --- | --- | --- | --- | --- | --- | --- | --- | --- |
| C=C(C(=O)CC[C@@H](OC(=O)c1cccnc1)c1ccccc1OCCO)C(C)C | -0.44 | 0.447 | -0.119 | 0.0736 | 0.151 | 0.21 | 0.624 | -0.151 (inactive) | 0.0397 | 0.0156 |
| C=CCNC(=O)[C@@H]1[C@H]2C(=O)O[C@H](c3ccccc3)[C@H](c3ccccc3)N2[C@H](c2ccc(OCCO)cc2)[C@@]12C(=O)Nc1ccc(C#CCC(C(=O)OC)C(=O)OC)cc12 | 0.148 | 0.694 | 0.0185 | 0.721 | 0.89 | 1.81 | 1.3 | 0.141 (inactive) | 0.452 | 0.0505 |
| C=C(COC)/C(=C/C[C@@H](OC(=O)c1ccncc1)c1ccc(CO)o1)c1cc(C(=O)OC)ccc1OC | -0.496 | 0.699 | -0.0451 | 0.833 | 1.38 | 0.97 | 1.26 | -1.38 (inactive) | 0.458 | -0.0994 |
| Cc1ccc(S[C@]2(C(=O)NC3CC3)CC(=O)N(Cc3ccccc3)[C@@H]2c2ccc(CO)cc2I)cc1 | 0.433 | -0.703 | -0.146 | 0.333 | -0.823 | 1.23 | 0.966 | -2.74 (inactive) | -0.73 | -0.0047 |
| CC#CC(=O)Oc1ccccc1C=CC(=O)OCC | -0.156 | -0.0011 | -0.0268 | 0.238 | 0.53 | 0.133 | 0.448 | 0.809 (inactive) | 0.163 | -0.125 |
| CCCC[C@H]1OB(O)C[C@H]2C1=C(COC)C[C@H]1C(=O)N(C)C(=O)[C@H]12 | -0.441 | 0.49 | -0.144 | 0.18 | 0.364 | -0.149 | 0.6 | 0.0329 (inactive) | 0.106 | -0.15 |
| CCc1cccc(NC(=O)O[C@H]2[C@H](OC(=O)Nc3ccccc3-c3ccccc3)[C@@H](OC(=O)Nc3ccccc3-c3ccccc3)[C@@H](OC)O[C@@H]2CO)c1 | -0.283 | 0.79 | 0.14 | 0.806 | 1.6 | 1.88 | 1.27 | 1.38 (inactive) | 1.32 | -0.104 |
| C=C(COC)/C(=C/C[C@H](OC(C)=O)c1ccc(CO)o1)c1cc(C(=O)OC)ccc1OC | -0.113 | 0.183 | -0.129 | 0.779 | -0.925 | 0.0136 | 0.7 | 0.0728 (inactive) | -0.0787 | 0.0749 |
| COC(=O)[C@@]1(Cc2ccc(OC)cc2)[C@H]2c3cc(C(=O)N4CCCC4)n(CCN4CNCC4=O)c3C[C@H]2CN1C(=O)c1ccccc1 | 2.52 | 0.873 | 0.797 | 1.22 | 1.4 | 1.78 | 1.45 | 0.632 (inactive) | 2.37 | 3.13 |
| COC(=O)[C@@]1(Cc2ccc(F)cc2)[C@H]2c3cc(C(=O)N(C)C)n(Cc4cc(F)c(F)c(F)c4)c3C[C@H]2CN1C(=O)c1ccccc1 | 0.293 | -0.528 | 0.261 | 0.593 | 1.77 | 1.61 | 0.971 | 0.621 (inactive) | 1.88 | 0.142 |
| O=C1C2C=CC(C(O)c3cc(C(F)(F)F)cc(C(F)(F)F)c3)N(n3cnnc3)C2C(=O)N1Cc1ccccc1 (stereo not given) | -0.153 | 0.0607 | -0.0628 | -0.251 | 0.203 | 0.339 | -0.159 | 1.1 (inactive) | 0.368 | 0.144 |
| Cc1ccc(S[C@]2(C(=O)NCCCN(C)C)CC(=O)N(Cc3ccccc3C(F)(F)F)[C@@H]2c2ccc(CO)cc2)cc1 | 0.678 | -0.554 | -0.138 | -0.572 | -1.37 | 0.907 | -1.08 | -1.31 (inactive) | 0.0539 | -0.0994 |
| O=C1[C@@]23C=C(Br)[C@H](C[C@@H]2CCOC3)[C@@]12CO2 | -0.655 | 0.113 | -0.103 | 0.283 | 0.306 | -0.213 | -0.1 | -0.413 (inactive) | -0.0444 | 0.0373 |
| CCCC[C@@H]1C[C@H]1[C@@H](NC(=O)c1ccccc1)c1ccc(C(=O)OC)cc1 | 1.37 | -0.0965 | -0.0273 | -0.282 | -0.547 | -0.273 | -0.544 | 0.191 (inactive) | -0.303 | 0.35 |
| COC(=O)C(CC#Cc1ccc2c(c1)[C@]1(C(=O)N2)[C@H](C(=O)Nc2nc3ccccc3s2)[C@H]2C(=O)O[C@H](c3ccccc3)[C@H](c3ccccc3)N2[C@@H]1c1ccccc1OCCO)C(=O)OC | 0.0102 | 0.628 | 0.0941 | 1.12 | 1.26 | 1.07 | 1.31 | 1.43 (inactive) | 0.709 | -0.0296 |
| C=CCN1C(=O)[C@]2(O[C@H](CCn3cc([C@H](O)c4ccccc4)nn3)[C@@H]([Si](C)(C)c3ccc(OC)cc3)[C@@H]2C)c2cc(N3CCC3=O)ccc21 | -0.0453 | 0.334 | 0.0087 | 0.679 | -0.255 | 1.9 | 1.14 | -1.43 (inactive) | -0.282 | 0.0505 |
| C=C[C@H](CO[Si](CC)(CC)CC)N(Cc1ccc(OC(C)=O)c(OC)c1)S(=O)(=O)c1ccc(Br)cc1 | 0.572 | 1.64 | 0.365 | 0.326 | -0.156 | 1.27 | 1.05 | -2.48 (inactive) | 1.22 | -0.0788 |
| CCN(CC)c1ccc(N2CC=CC34O[C@@H]5C=CCCOC(=O)C5[C@H]3C(=O)N(CCCCCCO)[C@@H]4C2=O)cc1 (stereo not given in full) | -0.16 | 0.345 | -0.16 | -0.286 | -0.439 | -0.173 | 1.6 | -0.959 (inactive) | -0.581 | -0.249 |
| NCCCCCCNC(=O)[C@@H]1C[C@@H]2C(=O)NCC(=O)N2[C@@H]1c1ccc(O)cc1 | -0.175 | 0.853 | -0.14 | 0.177 | 0.571 | 1.32 | 1.41 | 1.03 (inactive) | 0.703 | -0.207 |
| COc1ccc(CCNC(=O)[C@@]2(Sc3ccc(C)cc3)CC(=O)N(C(C)C)[C@@H]2c2ccc(CO)cc2I)cc1 | -0.0354 | -0.566 | 0.0376 | -0.341 | -0.83 | -0.387 | 0.31 | -0.132 (inactive) | 0.238 | -0.511 |
| COCCCNC(=O)[C@]1(CCC(=O)OC(C)(C)C)N=C(c2ccc(OCCCO)cc2)O[C@@H]1c1ccccc1CN=[N+]=[N-] | 0.175 | 1.19 | 0.042 | 1.27 | 0.96 | 0.732 | 1.41 | 4.82 (inactive) | 0.728 | 0.107 |
